# Compound activity deposited in PubChem BioAssay by NMMLSC.
# An excerpt weighted towards active compounds, which were near 1.3% of everything screened.
# RPL19A-GFP yeast = RPL19A-GFP expression modulators in yeast, primary screen, cell-based, S. cerevisiae, multiplex flow cytometry, MLPCN | S. cerevisiae RPL19A-GFP strain, 3 h; stronger effect = lower value | percent response vs DMSO, % at 10 µM | actives 0.3% (n = 330,000);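 active = percent response vs DMSO below 50%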;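 note: median channel GFP fluorescence of the barcoded RPL19A-GFP strain; ratio of sample median GFP to plate DMSO average so 100% = DMSO; lower means less RPL19A-GFP as with rapamycin TOR inhibition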
# AGP1 TOR yeast = modulators of AGP1-GFP expression in yeast TOR pathway, primary screen, cell-based, multiplex flow cytometry, S. cerevisiae, MLPCN library; GFP response vs DMSO, % at 10 µM; 3 h; GFP as percent of DMSO wells; actives 0.02% (n = 320,000);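 active = GFP response relative to DMSO above a set limit, near screen average plus 3 SD, cut at about 150% in these data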;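 note: median GFP channel fluorescence of the gated AGP1 strain per well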
# Efflux pump inh = inhibitors of Candida efflux pumps in yeast, primary screen, S. cerevisiae, Nile Red, multiplex; inhibition, % at 10 µM; S. cerevisiae Candida pump triplex; actives 0.44% (n = 330,000);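 active = plate passing quality check with inhibition over a set limit, or well fluorescence over plate mean plus 4 SD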;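 note: Nile Red retained in pooled yeast measured as flow cytometry median fluorescence; 0% = buffer negative control and 100% = Enniatin B positive control; higher means more Nile Red kept so more efflux inhibition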
# LAP4-GFP MLPCN = modulators of LAP4-GFP expression in yeast, primary screen, S. cerevisiae, multiplex flow cytometry, MLPCN library | 3 h; median GFP as percent of DMSO wells | GFP response vs DMSO, % at 10 µM | actives 0.34% (n = 320,000) | AID 2023, 2009;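 active = GFP response vs DMSO above a set limit, about the screen mean plus 3 SD, cut at about 150% in these data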
# MEP2 TOR yeast = modulators of MEP2-GFP levels in yeast, primary screen, S. cerevisiae, multiplex flow cytometry, MLPCN library | GFP response vs DMSO, % at 10 µM | actives 0.51% (n = 330,000) | S. cerevisiae MEP2-GFP strain, 3 h; 100% = DMSO control level | AID 2016, 2009;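 active = GFP response versus DMSO above a set limit, roughly screen mean plus 3 SD, cut at about 180% in these data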;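 note: median GFP fluorescence of the barcode-gated MEP2-GFP cells per well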
# CIT2 TOR yeast = modulators of CIT2-GFP expression in yeast, primary screen, S. cerevisiae, GFP fusion, multiplex flow cytometry, MLPCN library. actives 0.065% (n = 320,000). S. cerevisiae CIT2-GFP strain, 3 h; 100 means same as DMSO wells. GFP response vs DMSO, % at 10 µM;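 active = GFP response relative to DMSO above a set limit, near the screen mean plus 3 SD, cut at about 150% in these data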;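 note: ratio of well median GFP fluorescence to mean of DMSO wells on the plate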
# LAP4-GFP pick2 = LAP4-GFP expression modulators in yeast, confirmation, cell-based, second cherry pick, flow cytometry. actives 20% (n = 590). GFP response vs DMSO, % at 10 µM. shares compounds with LAP4-GFP MLPCN. S. cerevisiae LAP4-GFP strain, 3 h;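 active = GFP signal as percent of the solvent control above about 150%, meaning raised reporter expression, limit read from the data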;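 note: ratio of well median GFP fluorescence to plate DMSO mean so 100% = DMSO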
# MEP2-GFP pick2 = modulators of MEP2-GFP levels in yeast, confirmation, S. cerevisiae, flow cytometry GFP, second cherry picks. shares compounds with LAP4-GFP MLPCN. S. cerevisiae MEP2-GFP strain, 3 h. GFP response vs DMSO, % at 10 µM. actives 10% (n = 590). AID 2622, 2010;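 active = GFP signal above 150% of the solvent control wells, that is a rise of more than half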;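 note: median channel GFP fluorescence of all gated yeast cells per well; ratio of median GFP to plate DMSO average so 100% = DMSO level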
# RPL19A GFP CP2 = RPL19A-GFP modulators in TOR pathway yeast, confirmation, cell-based, S. cerevisiae, flow cytometry, second cherry pick. shares compounds with LAP4-GFP MLPCN. S. cerevisiae RPL19A-GFP strain, 3 h; stronger effect = lower value; 100% means same as DMSO wells. GFP response vs DMSO, % at 10 µM. actives 3% (n = 590);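 active = under 65% GFP response relative to DMSO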;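 note: median GFP channel fluorescence per well over the all cells gate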
# CIT2-GFP pick2 = modulators of CIT2-GFP expression in yeast, confirmation, flow cytometry, second cherry pick, single plex; shares compounds with LAP4-GFP MLPCN; S. cerevisiae CIT2-GFP strain, 3 h; DMSO control wells read 100%; GFP response vs DMSO, % at 10 µM; actives 8% (n = 590); AID 2624, 2010;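 active = GFP response vs DMSO above about 150%, limit read from the data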;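 note: median green fluorescence per well over all gated yeast cells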
# AGP1-GFP pick2 = AGP1-GFP expression modulators, hit retest, confirmation, cell-based, flow cytometry, S. cerevisiae, cherry pick set 2; shares compounds with LAP4-GFP MLPCN; S. cerevisiae AGP1-GFP strain, 3 h; percent response vs DMSO, % at 10 µM; 590 tested, under 10 active;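 active = over 150 percent of DMSO response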;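 note: median GFP channel fluorescence over all cells without mother daughter split; sample median GFP divided by mean DMSO control so 100% equals DMSO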
# s288c autofluor = compound autofluorescence in yeast s288c, dose response, artefact control for yeast TOR pathway GFP screen, s288c strain; shares compounds with LAP4-GFP MLPCN; AID 2757, 2010; 610 tested, under 10 active; fluorescence change (kMESF span) at 33 µM; S. cerevisiae s288c, 520 nm autofluorescence, flow cytometry, 3 h; stronger effect = higher value; zero means same as solvent-only cells;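 active = fluorescence span over the dose series, or activity score, above about 33, limit read from the data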
# Yeast autofl DR = autofluorescence of compounds in yeast s288c, dose response, artefact control for yeast TOR pathway GFP screen, primary hits, KU SAR, s288c parental | 110 tested, under 10 active | fluorescence change (span) at 33 µM | S. cerevisiae s288c parental, compound autofluorescence, flow cytometry, 3 h | shares compounds with LAP4-GFP MLPCN | AID 488829, 2010;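 active = fluorescence change span, or the activity score built from it, above 25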
# TORC1 bypass = wild-type yeast growth inhibition sparing TORC1 bypass cells, mechanism study for yeast TOR pathway GFP screen, BY4741 wild type, TORC1 bypass strain | shares compounds with LAP4-GFP MLPCN | S. cerevisiae BY4741 spot growth rating, 48-72 h; stronger effect = lower value | growth rating (0-3) at 30 µM | 120 tested, under 10 active | AID 504456, 2011;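 active = growth rating at most 1 for wild type yeast while the TORC1 bypass strain still grows fully, rated 3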
# The depositor's hits bear a star; . = no result given.
SMILES,RPL19A-GFP yeast,AGP1 TOR yeast,Efflux pump inh,LAP4-GFP MLPCN,MEP2 TOR yeast,CIT2 TOR yeast,LAP4-GFP pick2,MEP2-GFP pick2,RPL19A GFP CP2,CIT2-GFP pick2,AGP1-GFP pick2,Yeast autofl DR,TORC1 bypass,others
COCCCN1C(=O)C(=O)/C(=C(/O)c2ccc(S(=O)(=O)N3CCCCC3)cc2)C1c1ccc(O)cc1 (configuration not stated),108,104,0,100,105,108,.,.,.,.,.,.,.,
Cc1ccc2nc(NC(=O)c3ccco3)sc2c1,98,94,0,120,100,95,.,.,.,.,.,.,.,
CCOc1ccc(CCNC(=O)CS(=O)Cc2nc(-c3ccccc3C)oc2C)cc1OCC (configuration not stated),95,100,0,97,103,105,.,.,.,.,.,.,.,
Cc1ccc(N/N=C(\C#N)C(N)=S)c(C)c1,84,101,0,161*,142,90,166*,218*,86,136,128,.,.,s288c autofluor=4.1
COc1cccc(N=Nc2ccc(O)c3ncccc23)c1,103,89,0,180*,103,104,.,.,.,.,.,.,.,s288c autofluor=0.2
Nc1nc(NCC2CCCO2)nc(Nc2cccc(F)c2)c1[N+](=O)[O-] (configuration not stated),98,96,0,114,94,98,.,.,.,.,.,0.06,3,
COc1ccc2c(c1)S/C(=C\C(=O)c1ccncc1)N2C,56,56,0,106,103,68,97,114,62*,100,67,.,.,s288c autofluor=0.81
Cc1cc(C)c(NC(=O)CN(C)C(=O)c2ccc(OCc3ccccc3)cc2)c(C)c1,100,98,0,103,107,95,.,.,.,.,.,.,.,
COc1ccc(/C=C2/C(=O)ON=C2c2ccccc2)cc1OC,89,80,0,171*,87,83,.,.,.,.,.,.,.,s288c autofluor=0.5
Cc1nn2c(-c3ccco3)nnc2c2ccccc12,64,61,0,86,90,76,93,93,66,95,67,.,.,
O=C(COc1ccccc1[N+](=O)[O-])Nc1cccnc1,100,106,0,99,100,112,.,.,.,.,.,.,.,
CN=Cc1sc2ccccc2c1O,108,74,0,96,94,67,.,.,.,.,.,.,.,
CCOC(=O)CCC(NC(=O)c1ccc(NCN2C(=O)CCC2=O)cc1)C(=O)OCC (configuration not stated),102,103,0,100,99,101,.,.,.,.,.,.,.,
CCOC(=O)CS(=O)(=O)c1nc(-c2ccccc2)cc(C(F)(F)F)n1,88,115,0,180*,131,84,.,.,.,.,.,0.16,3,s288c autofluor=0.41
COc1ccc(-c2nnc3c4ccccc4c(C)nn23)cc1,93,94,0,84,104,104,.,.,.,.,.,.,.,
O=C(Nc1ccc(S(=O)(=O)Nc2ncccn2)cc1)C1=COCCO1,96,103,0,102,92,94,.,.,.,.,.,.,.,
CCc1ccc(NC(=O)[C@H](Cc2ccccc2)NC(=O)C2CCN(C(=O)[C@@H](N)CC(C)C)CC2)cc1,103,109,0,112,108,111,.,.,.,.,.,.,.,
O=C(CSC1=NS(=O)(=O)c2ccccc21)Nc1ccccc1,59,65,0,116,90,68,113,124,62*,115,72,.,.,s288c autofluor=0.5
C#CCOCCOCCOCCNc1nc(N2CCN(C(=O)CCCCCCCCCCNC(=O)[C@H](CCCCN)n3cc(C)nn3)CC2)nc(N2CCN(C(=O)CCCCCCCCCCNC(=O)[C@H](CCCN=C(N)N)n3cc(C[C@@H](C)CC)nn3)CC2)n1,81,90,0,191*,99,76,102,169*,85,95,109,.,.,s288c autofluor=0
